# Reference: article PMC7862700, “An all-to-all approach to the identification of sequence-specific readers for epigenetic DNA modifications on cytosine”
# Key:
# Assay in all cases: DAPPL (digital affinity profiling via proximity ligation, sequencing); 10 mM Tris-HCl pH 7.5, 50 mM NaCl, 1 mM DTT, 4% glycerol, room temperature, 30 min; GST-TFs on glutathione beads, 16-mer random dsDNA library, 0.1% formaldehyde crosslink after washing; high values mean tight binding
# FLI1 = biological target: T1, FLI1 (Homo sapiens, UniProt Q01543 1-452); conditions: protein: recombinant; tags: N-terminal GST; dsDNA, one strand shown
# T1 sequence: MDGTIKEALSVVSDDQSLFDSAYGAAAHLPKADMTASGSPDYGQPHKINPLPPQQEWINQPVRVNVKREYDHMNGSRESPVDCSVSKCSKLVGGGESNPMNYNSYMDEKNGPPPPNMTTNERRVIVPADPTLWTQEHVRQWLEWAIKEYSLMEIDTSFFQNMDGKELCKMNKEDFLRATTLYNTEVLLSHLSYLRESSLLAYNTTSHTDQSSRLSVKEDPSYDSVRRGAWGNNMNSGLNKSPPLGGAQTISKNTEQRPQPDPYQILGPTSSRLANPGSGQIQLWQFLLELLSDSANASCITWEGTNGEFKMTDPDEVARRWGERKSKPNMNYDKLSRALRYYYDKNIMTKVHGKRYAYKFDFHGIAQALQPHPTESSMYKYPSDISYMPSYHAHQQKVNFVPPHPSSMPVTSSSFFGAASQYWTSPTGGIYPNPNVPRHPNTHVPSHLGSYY
# In short: (§1)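 After expression in yeast as GST fusions, human transcription factors were bound to glutathione beads, DNA-barcoded and mixed with a tag-only sample. The pools were incubated with 200 nmole of a 16-mer random double-stranded DNA library in Tris/NaCl/DTT/glycerol buffer (30 min, room temperature), washed and crosslinked with 0.1% formaldehyde. Proximity ligation with BsaI/T4 ligase ran for 1 h at 37 °C, before PCR amplification and sequencing on an Illumina NextSeq500. Binding signal is a hexamer's read frequency for a factor divided by its frequency for the tag-only sample.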
# ELK1 = biological target: T2, ELK1 (Homo sapiens, UniProt P19419 1-428); conditions: protein: recombinant; tags: N-terminal GST; dsDNA, one strand shown
# T2 sequence: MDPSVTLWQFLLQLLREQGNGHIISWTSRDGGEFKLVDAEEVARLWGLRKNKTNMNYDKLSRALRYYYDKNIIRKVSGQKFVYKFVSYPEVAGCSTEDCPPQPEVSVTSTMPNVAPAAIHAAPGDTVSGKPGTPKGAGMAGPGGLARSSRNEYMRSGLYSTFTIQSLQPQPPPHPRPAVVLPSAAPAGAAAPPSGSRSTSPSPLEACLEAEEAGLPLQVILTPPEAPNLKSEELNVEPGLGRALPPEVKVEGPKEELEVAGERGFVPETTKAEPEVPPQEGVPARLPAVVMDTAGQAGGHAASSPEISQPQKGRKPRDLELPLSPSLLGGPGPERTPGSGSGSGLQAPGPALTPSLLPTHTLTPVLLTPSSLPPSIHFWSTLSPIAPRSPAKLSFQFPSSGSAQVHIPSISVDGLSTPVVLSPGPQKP
# In short: as §1
# GABPA = biological target: T3, GABPA (Homo sapiens, UniProt Q06546 1-454); conditions: protein: recombinant; tags: N-terminal GST; dsDNA, one strand shown
# T3 sequence: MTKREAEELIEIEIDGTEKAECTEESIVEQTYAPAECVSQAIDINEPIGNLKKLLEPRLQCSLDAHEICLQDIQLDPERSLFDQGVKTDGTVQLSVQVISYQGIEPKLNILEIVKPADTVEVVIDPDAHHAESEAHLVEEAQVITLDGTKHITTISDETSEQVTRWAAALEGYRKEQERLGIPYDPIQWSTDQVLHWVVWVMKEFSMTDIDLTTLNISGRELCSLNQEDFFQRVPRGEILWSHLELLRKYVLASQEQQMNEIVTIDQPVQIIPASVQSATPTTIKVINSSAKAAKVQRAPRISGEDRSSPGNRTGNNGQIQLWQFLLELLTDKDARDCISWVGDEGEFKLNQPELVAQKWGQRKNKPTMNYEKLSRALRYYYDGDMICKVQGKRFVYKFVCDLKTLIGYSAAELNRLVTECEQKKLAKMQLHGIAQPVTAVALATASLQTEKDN
# In short: as §1
# ERG = biological target: T4, ERG (Homo sapiens, UniProt P11308 1-479); conditions: protein: recombinant; tags: N-terminal GST; dsDNA, one strand shown
# T4 sequence: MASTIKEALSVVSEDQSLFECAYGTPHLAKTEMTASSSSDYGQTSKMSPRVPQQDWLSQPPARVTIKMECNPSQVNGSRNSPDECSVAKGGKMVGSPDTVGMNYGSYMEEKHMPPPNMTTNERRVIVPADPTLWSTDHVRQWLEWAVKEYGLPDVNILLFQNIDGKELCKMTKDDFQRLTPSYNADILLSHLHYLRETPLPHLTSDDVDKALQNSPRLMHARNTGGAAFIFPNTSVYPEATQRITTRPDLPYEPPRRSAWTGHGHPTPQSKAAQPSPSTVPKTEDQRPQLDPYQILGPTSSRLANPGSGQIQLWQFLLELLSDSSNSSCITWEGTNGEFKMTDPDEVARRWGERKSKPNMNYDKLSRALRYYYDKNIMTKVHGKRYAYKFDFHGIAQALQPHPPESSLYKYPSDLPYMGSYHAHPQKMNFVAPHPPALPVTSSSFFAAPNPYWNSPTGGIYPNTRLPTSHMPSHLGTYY
# In short: as §1
# ELF1 = ELF1 (Homo sapiens, UniProt P32519 1-619); conditions: protein: recombinant; tags: N-terminal GST; dsDNA, one strand shown
# Chain of ELF1 (P32519 whole entry): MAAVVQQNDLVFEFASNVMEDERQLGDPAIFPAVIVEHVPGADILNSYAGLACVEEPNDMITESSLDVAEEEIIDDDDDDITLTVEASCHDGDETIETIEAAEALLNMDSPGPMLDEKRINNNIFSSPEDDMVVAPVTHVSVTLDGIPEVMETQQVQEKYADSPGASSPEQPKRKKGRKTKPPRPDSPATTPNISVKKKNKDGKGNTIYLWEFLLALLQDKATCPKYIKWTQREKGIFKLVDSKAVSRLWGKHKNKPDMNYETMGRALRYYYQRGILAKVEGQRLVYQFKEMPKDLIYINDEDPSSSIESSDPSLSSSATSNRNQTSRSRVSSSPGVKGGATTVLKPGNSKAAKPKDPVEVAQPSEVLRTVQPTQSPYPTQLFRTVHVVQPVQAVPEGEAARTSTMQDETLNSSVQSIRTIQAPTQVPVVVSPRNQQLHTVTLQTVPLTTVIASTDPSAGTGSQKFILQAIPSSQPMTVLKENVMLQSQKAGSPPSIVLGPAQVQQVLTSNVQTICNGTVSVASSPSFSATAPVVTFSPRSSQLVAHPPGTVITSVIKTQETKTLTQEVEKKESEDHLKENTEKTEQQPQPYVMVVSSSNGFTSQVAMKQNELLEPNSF
# In short: as §1
# EHF = biological target: T5, EHF (Homo sapiens, UniProt Q9NZC4 1-300); conditions: protein: recombinant; tags: N-terminal GST; dsDNA, one strand shown
# T5 sequence: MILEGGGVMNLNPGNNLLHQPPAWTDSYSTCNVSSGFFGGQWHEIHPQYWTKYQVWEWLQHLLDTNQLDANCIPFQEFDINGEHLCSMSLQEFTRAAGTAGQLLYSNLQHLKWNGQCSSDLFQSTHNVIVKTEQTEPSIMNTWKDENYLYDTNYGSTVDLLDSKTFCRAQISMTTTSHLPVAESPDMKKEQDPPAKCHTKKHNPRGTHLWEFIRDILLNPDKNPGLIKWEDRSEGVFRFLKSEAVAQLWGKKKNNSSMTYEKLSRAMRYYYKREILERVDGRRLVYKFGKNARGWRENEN
# In short: as §1
# SPI1 = SPI1 (Homo sapiens, UniProt P17947 1-270); conditions: protein: recombinant; tags: N-terminal GST; dsDNA, one strand shown
# In short: as §1
# SPIB = SPIB (Homo sapiens, UniProt Q01892 1-262); conditions: protein: recombinant; tags: N-terminal GST; dsDNA, one strand shown
# Chain of SPIB (Q01892 whole entry): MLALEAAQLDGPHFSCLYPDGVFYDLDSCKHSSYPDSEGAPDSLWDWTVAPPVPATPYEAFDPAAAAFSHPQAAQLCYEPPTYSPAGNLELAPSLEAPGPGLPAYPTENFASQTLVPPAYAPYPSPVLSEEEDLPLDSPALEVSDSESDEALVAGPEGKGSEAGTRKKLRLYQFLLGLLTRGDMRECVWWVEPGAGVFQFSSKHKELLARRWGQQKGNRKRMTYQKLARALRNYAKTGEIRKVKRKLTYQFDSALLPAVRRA
# In short: as §1
# ELK3 = biological target: T6, ELK3 (Homo sapiens, UniProt P41970 1-407); conditions: protein: recombinant; tags: N-terminal GST; dsDNA, one strand shown
# T6 sequence: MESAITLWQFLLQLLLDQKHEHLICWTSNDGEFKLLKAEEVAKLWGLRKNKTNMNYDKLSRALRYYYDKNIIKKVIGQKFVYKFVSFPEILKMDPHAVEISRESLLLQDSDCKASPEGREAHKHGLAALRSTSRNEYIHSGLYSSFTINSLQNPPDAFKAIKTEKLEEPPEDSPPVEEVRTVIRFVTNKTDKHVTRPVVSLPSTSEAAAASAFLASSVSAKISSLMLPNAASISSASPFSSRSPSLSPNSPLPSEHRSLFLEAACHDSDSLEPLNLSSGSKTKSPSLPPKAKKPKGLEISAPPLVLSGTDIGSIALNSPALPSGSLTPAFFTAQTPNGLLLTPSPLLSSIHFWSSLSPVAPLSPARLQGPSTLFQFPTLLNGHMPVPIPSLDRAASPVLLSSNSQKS
# In short: as §1
# FEV = biological target: T7, FEV (Homo sapiens, UniProt Q99581 1-238); conditions: protein: recombinant; tags: N-terminal GST; dsDNA, one strand shown
# T7 sequence: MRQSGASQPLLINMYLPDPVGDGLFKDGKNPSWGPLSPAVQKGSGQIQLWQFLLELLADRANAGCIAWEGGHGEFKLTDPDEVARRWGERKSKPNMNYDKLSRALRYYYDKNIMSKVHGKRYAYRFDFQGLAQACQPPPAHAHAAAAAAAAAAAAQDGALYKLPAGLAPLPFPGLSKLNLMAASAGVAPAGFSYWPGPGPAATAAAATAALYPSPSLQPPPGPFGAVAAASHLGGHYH
# In short: as §1
# ETV5 = ETV5 (Homo sapiens, UniProt P41161 1-510); conditions: protein: recombinant; tags: N-terminal GST; dsDNA, one strand shown
# Chain of ETV5 (P41161 whole entry): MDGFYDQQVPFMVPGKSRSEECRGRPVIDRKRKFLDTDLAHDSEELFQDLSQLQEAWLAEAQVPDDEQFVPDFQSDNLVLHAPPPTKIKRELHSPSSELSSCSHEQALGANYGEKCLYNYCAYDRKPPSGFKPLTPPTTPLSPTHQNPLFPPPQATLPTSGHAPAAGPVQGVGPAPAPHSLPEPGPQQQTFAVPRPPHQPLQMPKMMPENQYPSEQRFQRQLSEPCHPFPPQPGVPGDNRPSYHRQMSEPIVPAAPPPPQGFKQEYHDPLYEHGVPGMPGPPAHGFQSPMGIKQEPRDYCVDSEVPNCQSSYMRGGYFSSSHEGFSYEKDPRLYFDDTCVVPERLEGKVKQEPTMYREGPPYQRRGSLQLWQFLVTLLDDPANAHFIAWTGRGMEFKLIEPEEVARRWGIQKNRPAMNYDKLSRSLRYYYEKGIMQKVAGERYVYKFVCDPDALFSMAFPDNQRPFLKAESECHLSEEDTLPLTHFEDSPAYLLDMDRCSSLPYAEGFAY
# In short: as §1
# HSF1 = HSF1 (Homo sapiens, UniProt Q00613 1-529); conditions: protein: recombinant; tags: N-terminal GST; chain copies: 3; dsDNA, one strand shown
# Chain of HSF1 (Q00613 whole entry): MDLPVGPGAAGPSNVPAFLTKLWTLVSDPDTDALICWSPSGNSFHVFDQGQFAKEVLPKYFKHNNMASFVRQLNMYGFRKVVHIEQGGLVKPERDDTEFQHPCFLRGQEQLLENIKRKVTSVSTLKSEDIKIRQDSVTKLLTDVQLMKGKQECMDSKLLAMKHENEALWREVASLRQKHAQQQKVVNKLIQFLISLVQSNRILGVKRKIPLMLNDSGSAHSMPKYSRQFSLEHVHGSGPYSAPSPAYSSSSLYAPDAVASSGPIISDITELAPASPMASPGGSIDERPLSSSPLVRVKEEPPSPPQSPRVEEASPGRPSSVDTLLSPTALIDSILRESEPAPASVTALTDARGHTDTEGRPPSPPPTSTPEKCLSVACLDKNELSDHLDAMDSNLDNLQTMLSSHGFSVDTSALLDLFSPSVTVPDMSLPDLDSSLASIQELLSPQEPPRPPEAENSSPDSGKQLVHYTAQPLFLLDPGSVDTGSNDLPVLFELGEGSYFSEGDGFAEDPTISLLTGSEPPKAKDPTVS
# In short: as §1
# SPIC = biological target: T8, SPIC (Homo sapiens, UniProt Q8N5J4 1-248); conditions: protein: recombinant; tags: N-terminal GST; dsDNA, one strand shown
# T8 sequence: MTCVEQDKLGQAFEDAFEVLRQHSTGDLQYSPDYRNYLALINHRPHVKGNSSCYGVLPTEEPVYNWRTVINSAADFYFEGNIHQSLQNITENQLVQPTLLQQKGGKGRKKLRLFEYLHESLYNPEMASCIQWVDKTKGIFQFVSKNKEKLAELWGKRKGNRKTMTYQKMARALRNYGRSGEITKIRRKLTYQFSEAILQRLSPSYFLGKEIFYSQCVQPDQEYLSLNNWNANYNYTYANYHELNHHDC
# In short: as §1
# ELF4 = ELF4 (Homo sapiens, UniProt Q99607 1-663); conditions: protein: recombinant; tags: N-terminal GST; dsDNA, one strand shown
# Chain of ELF4 (Q99607 whole entry): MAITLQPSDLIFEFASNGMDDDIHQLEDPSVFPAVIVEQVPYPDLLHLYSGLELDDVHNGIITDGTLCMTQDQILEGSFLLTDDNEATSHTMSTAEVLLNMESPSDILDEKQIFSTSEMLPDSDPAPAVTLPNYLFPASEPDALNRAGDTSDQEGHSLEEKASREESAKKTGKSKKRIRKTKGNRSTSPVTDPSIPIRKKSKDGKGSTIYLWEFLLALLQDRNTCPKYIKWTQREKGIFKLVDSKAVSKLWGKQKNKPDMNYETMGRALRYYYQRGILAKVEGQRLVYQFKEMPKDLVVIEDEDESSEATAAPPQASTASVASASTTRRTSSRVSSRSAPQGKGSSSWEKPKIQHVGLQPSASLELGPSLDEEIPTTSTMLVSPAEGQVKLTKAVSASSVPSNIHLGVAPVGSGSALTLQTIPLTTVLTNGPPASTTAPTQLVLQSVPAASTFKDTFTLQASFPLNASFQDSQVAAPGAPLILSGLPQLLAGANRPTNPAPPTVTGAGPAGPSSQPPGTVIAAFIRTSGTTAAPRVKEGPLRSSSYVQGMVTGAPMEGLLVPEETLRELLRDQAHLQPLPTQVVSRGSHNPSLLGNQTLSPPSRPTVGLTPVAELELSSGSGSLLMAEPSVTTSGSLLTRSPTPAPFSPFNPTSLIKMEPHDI
# In short: as §1
# ELK4 = biological target: T9, ELK4 (Homo sapiens, UniProt P28324-2 1-405); conditions: protein: recombinant; tags: N-terminal GST; dsDNA, one strand shown
# T9 sequence: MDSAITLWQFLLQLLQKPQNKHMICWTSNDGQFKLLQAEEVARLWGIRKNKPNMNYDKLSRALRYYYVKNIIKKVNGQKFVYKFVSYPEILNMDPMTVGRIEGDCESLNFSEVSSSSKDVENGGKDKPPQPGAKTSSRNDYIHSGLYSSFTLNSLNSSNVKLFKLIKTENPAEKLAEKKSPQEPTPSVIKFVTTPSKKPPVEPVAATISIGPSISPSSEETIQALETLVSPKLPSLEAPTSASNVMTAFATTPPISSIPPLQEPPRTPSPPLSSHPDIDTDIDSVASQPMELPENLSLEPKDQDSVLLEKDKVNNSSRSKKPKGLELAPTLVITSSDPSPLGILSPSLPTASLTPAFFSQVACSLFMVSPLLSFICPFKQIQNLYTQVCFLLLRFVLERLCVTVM
# In short: as §1
# ETV2 = biological target: T10, ETV2 (Homo sapiens, UniProt O00321 1-342); conditions: protein: recombinant; tags: N-terminal GST; dsDNA, one strand shown
# T10 sequence: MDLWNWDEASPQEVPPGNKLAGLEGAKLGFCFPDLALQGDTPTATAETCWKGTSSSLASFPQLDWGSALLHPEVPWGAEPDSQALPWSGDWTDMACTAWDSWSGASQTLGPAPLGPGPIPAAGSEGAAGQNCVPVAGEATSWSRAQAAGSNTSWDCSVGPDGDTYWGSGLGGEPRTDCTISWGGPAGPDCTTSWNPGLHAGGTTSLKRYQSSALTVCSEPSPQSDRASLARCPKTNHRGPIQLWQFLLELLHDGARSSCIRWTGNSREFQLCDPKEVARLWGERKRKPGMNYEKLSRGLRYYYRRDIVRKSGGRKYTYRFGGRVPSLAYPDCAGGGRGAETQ
# In short: as §1
# ELF3 = biological target: T11, ELF3 (Homo sapiens, UniProt P78545 1-371); conditions: protein: recombinant; tags: N-terminal GST; dsDNA, one strand shown
# T11 sequence: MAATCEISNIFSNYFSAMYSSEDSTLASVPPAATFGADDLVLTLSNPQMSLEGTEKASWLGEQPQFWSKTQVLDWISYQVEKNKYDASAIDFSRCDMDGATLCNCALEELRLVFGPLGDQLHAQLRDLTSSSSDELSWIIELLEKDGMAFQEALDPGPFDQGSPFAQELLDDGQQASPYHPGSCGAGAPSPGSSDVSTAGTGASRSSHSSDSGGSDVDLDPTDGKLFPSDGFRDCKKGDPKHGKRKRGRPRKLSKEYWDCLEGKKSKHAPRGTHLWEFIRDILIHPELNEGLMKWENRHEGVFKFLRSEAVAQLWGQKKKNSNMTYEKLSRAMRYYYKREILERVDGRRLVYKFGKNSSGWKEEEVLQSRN
# In short: as §1
# CRX = CRX (Homo sapiens, UniProt O43186 1-299); conditions: protein: recombinant; tags: N-terminal GST; dsDNA, one strand shown
# Chain of CRX (O43186 whole entry): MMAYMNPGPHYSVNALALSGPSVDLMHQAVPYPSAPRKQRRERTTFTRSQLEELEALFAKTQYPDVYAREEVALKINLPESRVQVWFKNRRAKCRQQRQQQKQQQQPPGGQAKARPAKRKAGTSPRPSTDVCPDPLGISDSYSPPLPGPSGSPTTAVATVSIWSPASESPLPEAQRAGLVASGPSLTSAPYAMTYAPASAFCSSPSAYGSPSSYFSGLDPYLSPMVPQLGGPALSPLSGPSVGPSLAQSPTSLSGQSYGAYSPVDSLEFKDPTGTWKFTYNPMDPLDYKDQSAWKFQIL
# In short: as §1
# ETV1 = ETV1 (Homo sapiens, UniProt P50549 1-477); conditions: protein: recombinant; tags: N-terminal GST; dsDNA, one strand shown
# Chain of ETV1 (P50549 whole entry): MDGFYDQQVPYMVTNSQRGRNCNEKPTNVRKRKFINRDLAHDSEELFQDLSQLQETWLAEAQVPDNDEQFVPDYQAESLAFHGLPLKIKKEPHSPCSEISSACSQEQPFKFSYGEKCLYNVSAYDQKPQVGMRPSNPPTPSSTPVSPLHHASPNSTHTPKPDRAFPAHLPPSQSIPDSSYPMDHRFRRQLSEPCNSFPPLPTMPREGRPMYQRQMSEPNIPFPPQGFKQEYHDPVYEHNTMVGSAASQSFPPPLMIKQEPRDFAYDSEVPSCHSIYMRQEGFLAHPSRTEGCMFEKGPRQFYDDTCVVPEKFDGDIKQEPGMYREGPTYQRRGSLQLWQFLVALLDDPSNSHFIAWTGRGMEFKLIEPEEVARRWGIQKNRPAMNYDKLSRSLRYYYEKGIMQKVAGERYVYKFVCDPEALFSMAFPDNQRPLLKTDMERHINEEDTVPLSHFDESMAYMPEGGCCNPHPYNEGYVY
# In short: as §1
sequence,measurement,setting,value
CTCGTA,binding signal,FLI1,"1.31 fold enrichment (6-mer frequency, TF over GST control)"
same,binding signal,ELK1,"1.37 fold enrichment (6-mer frequency, TF over GST control)"
same,binding signal,GABPA,"1.3 fold enrichment (6-mer frequency, TF over GST control)"
same,binding signal,ERG,"1.22 fold enrichment (6-mer frequency, TF over GST control)"
same,binding signal,ELF1,"1.32 fold enrichment (6-mer frequency, TF over GST control)"
same,binding signal,EHF,"1.31 fold enrichment (6-mer frequency, TF over GST control)"
same,binding signal,SPI1,"1.39 fold enrichment (6-mer frequency, TF over GST control)"
same,binding signal,SPIB,"1.38 fold enrichment (6-mer frequency, TF over GST control)"
same,binding signal,ELK3,"1.36 fold enrichment (6-mer frequency, TF over GST control)"
same,binding signal,FEV,"1.33 fold enrichment (6-mer frequency, TF over GST control)"
same,binding signal,ETV5,"1.29 fold enrichment (6-mer frequency, TF over GST control)"
same,binding signal,HSF1,"1.77 fold enrichment (6-mer frequency, TF over GST control)"
same,binding signal,SPIC,"1.25 fold enrichment (6-mer frequency, TF over GST control)"
same,binding signal,ELF4,"1.35 fold enrichment (6-mer frequency, TF over GST control)"
same,binding signal,ELK4,"1.16 fold enrichment (6-mer frequency, TF over GST control)"
same,binding signal,ETV2,"1.44 fold enrichment (6-mer frequency, TF over GST control)"
same,binding signal,ELF3,"1.39 fold enrichment (6-mer frequency, TF over GST control)"
same,binding signal,CRX,"1.38 fold enrichment (6-mer frequency, TF over GST control)"
same,binding signal,ETV1,"1.35 fold enrichment (6-mer frequency, TF over GST control)"
